The whole screen tested about 59,000 compounds, of which about 6,500 (11%) were called active. About 15% were inconclusive and are not listed. This is one part of a sample in which actives are shown more often than they occur. Rule as the data show it: active = max dye-equivalent concentration above about 10 nM; inconclusive = mostly about 1.1 nM to 9.6 nM; inactive = weaker than that.

The assay in a line: qHTS Assay for Spectroscopic Profiling in A350 Spectral Region. The note with it: Compound autofluorescence, 340/450 nm, Alexa 350 dye-equivalents; stronger effect = higher value.
`Cc1ccc(C(=O)Nc2nnc(-c3cccs3)s2)cc1C`: the max dye-equivalent concentration was 72 nM (active). For `O=C(c1ccccc1)N1CCN(C(=O)N2CCCCC2)CC1`, the max dye-equivalent concentration entry is “inactive”. On to `O=C(CCCN1C(=O)C2C3C=CC(C3)C2C1=O)N1CCN(c2ccccc2)CC1` (stereo not drawn), for which the max dye-equivalent concentration result was “inactive”. With `CCOC(=O)c1[nH]c2ccc(OC)cc2c1NC(=O)CCN1CCN(Cc2ccccc2)CC1` the figure was 64 nM (active); with `CCCCCC(=O)Nc1ccc2oc(-c3ccncc3)nc2c1`, 29 nM (active). With `COC(=O)c1ccc(C2CC(=O)Nc3cc(OC)c(OC)cc32)cc1` (stereo not drawn) the entry was “inactive”; with `O=c1[nH]c(CSc2ncc(-c3ccc(F)cc3)n2Cc2ccco2)nc2ccccc12`, “inactive”. As to `O=C(Nn1cnc2ccccc2c1=O)c1ccc(F)cc1Cl`, the max dye-equivalent concentration result was “inactive”. With `COC(=O)c1cccc(NC(=O)CN2CCC(NC(=O)c3cc(OC)c(OC)c(OC)c3)CC2)c1` the entry was “inactive”. In the case of `Cc1nn(Cc2ccccc2)c(Cl)c1C(=O)OC1CCOC1=O` (stereo not drawn) it was “inactive”; in that of `CCN1C(=O)C(C(=O)NC(C)c2ccccc2)C2CC1(C)Oc1ccccc12` (stereo not drawn), “inactive”; in that of `Oc1ccccc1CNCc1ccccc1O`, “inactive”. As for `CC[C@@H]1Cc2cc(O)ccc2C2=C1c1ccc(O)cc1C[C@H]2CC`, the max dye-equivalent concentration is 260 nM (active).

In the case of `COc1cc(-c2noc(C3CCCN(S(=O)(=O)c4cccc(Cl)c4)C3)n2)cc(OC)c1OC` (stereo not drawn), the max dye-equivalent concentration entry is “inactive”. `CC(Sc1nncs1)C(=O)NCc1ccc2c(c1)OCO2` (stereo not drawn): the max dye-equivalent concentration result was “inactive”.

As to `c1ccc2sc(SCCSc3nc4ccccc4s3)nc2c1`, the max dye-equivalent concentration entry was “inactive”. With `CS(=O)(=O)N1CCC2(CC1)CN(Cc1ccccc1)C2`, the max dye-equivalent concentration entry is “inactive”. In the case of `O=C(CSc1nc2ccccc2o1)N1CCN(c2ccc(Cl)cc2)CC1` it was “inactive”. `COc1ccc2[nH]cc(CCNc3cc(-c4ccccc4CN(C)C)ncn3)c2c1`: the max dye-equivalent concentration result was “inactive”. Turning to `Cc1cc(-n2nc(C)cc2C)n2ncc(-c3ccccc3)c2n1`, the max dye-equivalent concentration entry is “inactive”. `C=CCn1c(C)cc(C(=O)CN2C(=O)c3ccccc3C2=O)c1C`: the max dye-equivalent concentration result was “inactive”. Turning to `Cc1nnc(N(Cc2ccco2)C(=O)c2ccno2)s1`, the max dye-equivalent concentration result was “inactive”.

`CCOC(=O)c1cc(C)sc1NC(=O)C1CCC1`: the max dye-equivalent concentration result was “inactive”.

Turning to `O=C1CCCC2=C1C(c1cccs1)n1nc(SCc3ccccc3)nc1N2` (stereo not drawn), the max dye-equivalent concentration is 110 nM (active). On to `O=C(O)c1cccc(S(=O)(=O)NCCO)c1`, for which the max dye-equivalent concentration result was “inactive”. With `Cc1ccc(C(=O)NC2CC(C)(C)NC(C)(C)C2)c(C)c1` the entry was “inactive”; with `CCCCOc1ccc(Cl)cc1CSc1nncn1N`, “inactive”. `O=C(c1ccco1)N1CCC[C@@]2(CCN(c3ccccc3)C2)C1`: the max dye-equivalent concentration entry was “inactive”. As to `O=C(COC(=O)c1ccc(Oc2ccccc2)cc1)Nc1nnc(-c2ccccc2)o1`, the max dye-equivalent concentration result was “inactive”. Take `CCCCCn1c(SCCC(C)C)nc2c1c(=O)[nH]c(=O)n2C`: the max dye-equivalent concentration entry is “inactive”. In the case of `Cc1ccc(N2CCN(c3ccc(C)cc3)C2c2ccccn2)cc1` it was “inactive”; in that of `CN(C)CCCn1c(N)c(C#N)c2nc(C#N)c(C#N)nc21`, 620 nM (active). Consider `Cc1ccc(C)n1-c1ccncc1`, for which the max dye-equivalent concentration result was “inactive”. Regarding `CN(C(=O)COc1nnc(-c2cccs2)c(-c2cccs2)n1)c1ccccc1`, the max dye-equivalent concentration entry is “inactive”.

As to `Cn1c(=O)n(C)c2cc(CNc3ccc(N4CCOCC4)c(C(=O)O)c3)ccc21`, the max dye-equivalent concentration is 22 nM (active). With `CCc1ccc(-c2nnn(Cc3nn[nH]n3)n2)cc1` the entry was “inactive”; with `COCC(=O)N1CCC2(CCCN(c3ccccc3)C2)CC1`, “inactive”; with `O=C1c2ccccc2C(=O)N1CCCSc1ccccc1`, “inactive”. Regarding `Cn1cc(-c2nc3cnc(N4CCNCC4)nc3n(CCc3ccccc3)c2=O)c2ccccc21`, the max dye-equivalent concentration entry was “inactive”. Consider `CCOC(=O)N1CCC(O)(c2cc(C)c(C)cc2C)CC1`, for which the max dye-equivalent concentration entry was “inactive”.

In the case of `O=C(O)C1CC=C(Cl)CC1C(=O)NCc1ccccc1` (stereo not drawn), the max dye-equivalent concentration entry was “inactive”. On to `CCOc1cc(CO)ccc1OCC(=O)N1CCCCC1`, for which the max dye-equivalent concentration entry was “inactive”.

As for `COC(=O)c1ccc(C2C3=C(Nc4nnnn42)c2ccccc2OC3)cc1` (stereo not drawn), the max dye-equivalent concentration was 74 nM (active). For the compound `CC1(C)SC2c3ccccc3C(=O)N2[C@@H]1C(=O)NCc1ccco1` (stereo partly drawn), the max dye-equivalent concentration result is “inactive”. In the case of `O=C(CN1CCOCC1)N1CCCc2c1c(=O)oc1ccc(OCc3ccccc3)cc21`, the max dye-equivalent concentration is 41 nM (active). In the case of `CC1(C)C(=O)C2(CCCCC2)C(=O)OC1c1cccs1` (stereo not drawn) it was “inactive”; in that of `CCOC(=O)c1csc(NC(=O)c2ccc(S(=O)(=O)N3CCCC3)cc2)n1`, “inactive”. For `COc1ccc(CCN(C)CCN2C(=O)c3ccccc3C2=O)cc1OC`, the max dye-equivalent concentration result is “inactive”. In the case of `O=C(CSc1nnc(-c2cccs2)n1-c1ccccc1)N1CCN(C(=O)c2ccco2)CC1` it was “inactive”. For the compound `CC(CCO)Nc1nc2c([nH]1)c(=O)n(C)c(=O)n2C` (stereo not drawn), the max dye-equivalent concentration entry is “inactive”. In the case of `CCNCc1cc2cc(C)ccc2[nH]c1=O` it was 53 nM (active); in that of `Cn1nc(-c2ccc(N3CCOCC3)c(NC(=O)c3ccccc3)c2)c2ccccc2c1=O`, “inactive”; in that of `CN1CCC2(CC1)NC(=O)NC2=O`, “inactive”.

Turning to `COc1ccc2[nH]c3c(=O)n(Cc4ccco4)cnc3c2c1`, the max dye-equivalent concentration was 55 nM (active). With `Cc1ccsc1C(=O)OCC(=O)c1cc(C)n(CC2CCCO2)c1C` (stereo not drawn) the entry was “inactive”; with `Cc1ccccc1N1CCN(S(=O)(=O)C[C@@]23CC[C@H](C[C@H]2NC(=O)[C@@H](N)CCS(C)(=O)=O)C3(C)C)CC1`, “inactive”; with `Cn1c(=O)[nH]c(=O)c2c1nc(NCCCn1ccnc1)n2Cc1cccc(Br)c1`, “inactive”.

For `O=C(c1cc(C(F)(F)F)cc(C(F)(F)F)c1)N1CCC2(CCCN(Cc3ccncc3)C2)CC1`, the max dye-equivalent concentration entry was “inactive”. For `O=C(CSc1nc2[nH]ncc2c(=O)n1-c1ccccc1)N1CCCc2ccccc21`, the max dye-equivalent concentration entry was “inactive”.

In the case of `CCn1c(SCC(=O)NCc2ccco2)nnc1-c1ccc(N)cc1`, the max dye-equivalent concentration entry is “inactive”.

On to `COc1ccccc1CNc1ncncc1-c1cccc(NS(C)(=O)=O)c1`, for which the max dye-equivalent concentration entry was “inactive”. On to `CCOc1ccc2nc(NCCNS(=O)(=O)c3ccccc3)c(C#N)cc2c1`, for which the max dye-equivalent concentration is 86 nM (active). As for `CCSc1nc(=S)n(CC)c(C)c1C(C)=O`, the max dye-equivalent concentration result is “inactive”. Take `Cc1ccc(N2CCN(S(=O)(=O)N(C)C)CC2)cc1Cl`: the max dye-equivalent concentration result is “inactive”. Consider `CCOC(=O)c1c(C)c(C(=O)NCCc2ccc(S(N)(=O)=O)cc2)c(C)n1CC`, for which the max dye-equivalent concentration result was “inactive”. As for `O=C(NCc1cccs1)C1CCN(S(=O)(=O)c2ccc3c(c2)OCCO3)CC1`, the max dye-equivalent concentration entry is “inactive”.

Turning to `O=C1c2ccccc2C(=O)N1c1ccccc1S(=O)C(F)(F)F` (stereo not drawn), the max dye-equivalent concentration result was “inactive”. Turning to `Cc1c(NC(=O)c2coc(=O)c(Br)c2)c(=O)n(-c2ccccc2)n1C`, the max dye-equivalent concentration was 220 nM (active). As for `CCCCOc1ccccc1/C=c1/sc2nc(-c3oc4ccccc4c3C)nn2c1=O`, the max dye-equivalent concentration entry was “inactive”. In the case of `COc1ccc(Cl)cc1S(=O)(=O)Nc1cccc(C(=O)O)c1`, the max dye-equivalent concentration entry was “inactive”. Regarding `COc1ccc(S(=O)(=O)N(CCCN2CCCC2=O)Cc2cc3c(C)ccc(C)c3[nH]c2=O)cc1`, the max dye-equivalent concentration was 13 nM (active). `Cc1ccc(S(=O)(=O)NCc2cn3ccsc3n2)c(C)c1`: the max dye-equivalent concentration entry is “inactive”. In the case of `Cc1ccc(C(=O)O)cc1S(=O)(=O)NCC1CCCO1` (stereo not drawn), the max dye-equivalent concentration result was “inactive”.

As to `CCC1(C)Cc2c(sc3nc4n(c(=O)c23)CCCS4)CO1` (stereo not drawn), the max dye-equivalent concentration is 56 nM (active). Turning to `C[N+]1(CCN=C=NC2CCCCC2)CCOCC1`, the max dye-equivalent concentration result is “inactive”. For `O=C(OCc1nnc(-c2ccccc2)o1)c1ccc2c(c1)C(=O)N(CCc1ccccc1)C2=O`, the max dye-equivalent concentration result was “inactive”. In the case of `COc1ccc(OC)c(-n2cc3c(=O)n(C)c(=O)n(C)c3c2)c1`, the max dye-equivalent concentration result is “inactive”. As to `COc1ccccc1OCCC(=O)OCC(=O)NC(=O)NC(C)(C)C`, the max dye-equivalent concentration result is “inactive”. On to `C=CCn1c(N)c(C(=O)OCC(C)C)c2nc3ccccc3nc21`, for which the max dye-equivalent concentration is 4500 nM (active). With `Cc1ccn2cc(C(=O)NC3CCN(Cc4ccccc4)CC3)nc2c1` the entry was “inactive”. For the compound `Nc1nnnn1/N=C/c1cccs1`, the max dye-equivalent concentration entry was “inactive”. Regarding `O=S(=O)(O)c1nc2ccccc2n1Cc1ccc(Cl)cc1Cl`, the max dye-equivalent concentration result is “inactive”. Consider `CCCC(=O)Nc1ccc(C(=O)NCCCn2ccnc2)cc1`, for which the max dye-equivalent concentration result was “inactive”. Take `C(=C\c1ccccc1)/CSc1nnc(-c2cccnc2)n1Cc1ccco1`: the max dye-equivalent concentration entry is “inactive”. For the compound `CCOC(=O)c1[nH]c2ccc(C)cc2c1N=C(C)N(C)C`, the max dye-equivalent concentration is 29 nM (active).

On to `COC(=O)c1sc(NC(=O)c2csc3c2CCCC3)nc1C`, for which the max dye-equivalent concentration entry is “inactive”. Consider `NC(=O)C1(N2CCCCC2)CCN(C(=O)c2ccc(C#Cc3ccccc3)o2)CC1`, for which the max dye-equivalent concentration entry is “inactive”.

On to `COC(=O)[C@@H]1[C@H]2C[C@H]3c4[nH]c5cc(OC)ccc5c4CCN3C[C@@H]2C[C@@H](OC(=O)c2cc(OC)c(OC)c(OC)c2)[C@@H]1OC`, for which the max dye-equivalent concentration entry is “inactive”. For the compound `Cc1noc(C)c1-c1cc(NCc2cccnc2)ncn1`, the max dye-equivalent concentration entry is “inactive”. Take `O=C(c1ccncc1)N1CCC2(CCCN(C(c3ccccc3)c3ccccc3)C2)CC1`: the max dye-equivalent concentration entry is “inactive”. Turning to `O=S(=O)(Nc1ccccc1N1CCOCC1)c1ccc(Cl)s1`, the max dye-equivalent concentration entry is “inactive”. In the case of `CNC(=O)c1nnn(-c2ccccc2)c1C(=O)NC` it was “inactive”. Consider `CCCCC(=O)N1CC2(C)CN(C(=O)CCCC)CC(C)(C1)C2=O`, for which the max dye-equivalent concentration entry is “inactive”. On to `CN1CCN(C(=O)C2C3C=CC(C3)C2C(=O)O)CC1` (stereo not drawn), for which the max dye-equivalent concentration result was “inactive”. In the case of `Cc1c(C(=O)OCC(=O)N(CCC#N)c2ccccc2)oc2c1ccc1ccccc12`, the max dye-equivalent concentration is 14 nM (active). As for `CCOc1cc2c(cc1OCC)C(C(=O)O)C(c1ccc(OC)c(O)c1)N(C)C2=O` (stereo not drawn), the max dye-equivalent concentration result is “inactive”. Regarding `O=C(O)CCC(=O)N(Cc1cccs1)Cc1cccs1`, the max dye-equivalent concentration entry was “inactive”.

Turning to `CCOC(=O)N1CCN(Cc2oc(CO)cc(=O)c2O)CC1`, the max dye-equivalent concentration result is “inactive”. Take `O=c1ccc2cc(S(=O)(=O)N3CCN(c4ccccc4)CC3)ccc2o1`: the max dye-equivalent concentration result was “inactive”.

On to `c1ccc(CCn2nnnc2CN2CCN(C3CCCC3)CC2)cc1`, for which the max dye-equivalent concentration entry was “inactive”. Regarding `COC(=O)c1cc(Cl)c(NC(=O)c2ccco2)cc1OC`, the max dye-equivalent concentration entry is “inactive”.

For the compound `Cc1ccc2c(CSc3nncs3)cc(=O)oc2c1`, the max dye-equivalent concentration result was “inactive”. Take `S=c1c2[nH]cnc2ncn1CCSc1ncnc2nc[nH]c12`: the max dye-equivalent concentration result was “inactive”. `O=C(Nc1ccc(-c2nnc(-c3ccccc3)o2)cc1)c1ccc(Br)o1`: the max dye-equivalent concentration was 68 nM (active). As to `O=C(CSC1=Nc2ccccc2C2=NC(c3ccccc3)C(=O)N12)NCC1CCCO1` (stereo not drawn), the max dye-equivalent concentration is 590 nM (active). On to `CCOc1ccc(CNC(=O)C2CC(=O)N(C3CCCC3)C2)cc1OC` (stereo not drawn), for which the max dye-equivalent concentration result is “inactive”. On to `COCCCn1c(CCC(=O)O)ccc1-c1ccc(F)cc1`, for which the max dye-equivalent concentration was 1500 nM (active). On to `OCCCNC(c1ccccc1)c1ccc(O)cc1` (stereo not drawn), for which the max dye-equivalent concentration entry was “inactive”.

For the origin of these results see PubChem BioAssay AID590 (National Center for Advancing Translational Sciences (NCATS), 2007).
